Inconclusive results are not listed. The source made the active and inactive calls. How the source made its calls, unless noted: active means hit-call score of the fitted dose curve at least 0.9, where 1 is the maximum; inactive means score below 0.9.
Columns and labels:
[1] = target: human Vitamin D Receptor (VDR), VDR (gene 7421) (UniProt P11473); assay: ATG_VDR_TRANS: Attagene TRANS-FACTORIAL HepG2 Assay for human Vitamin D Receptor (VDR) (AID 2283022; active means hit-call score of the fitted dose curve at least 0.9, where 1 is the maximum)
Outline: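 Transactivation by an exogenous VDR-Gal4 chimera in transiently transfected HepG2 cells was measured as reporter transcript level 24 hours after chemical treatment. RT-PCR products were analysed by capillary electrophoresis and fitted in the positive direction relative to DMSO.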

[2] = BSK_3C_SRB: Viability Assessment in the BioMAP Diversity Plus: 3C Assay (AID 2283023); settings: primary human endothelial cells (HUVEC);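 further: fitted both ways against DMSO so a hit may be signal rise or drop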
Outline: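 Cytotoxicity readout in parallel HUVEC 3C cultures: after 24 h compound exposure, cells fixed with 10% TCA, stained with 0.1% SRB and read at 560 nm. Gain or loss relative to DMSO fitted.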

[3] = read-out: Matrix Metallopeptidase 1 (MMP1), MMP1 (gene 4312); assay: BSK_BE3C_MMP1: BioMAP Diversity Plus: BE3C Assay for Matrix Metallopeptidase 1 (MMP1) Biomarker Activity (AID 2283024); settings: primary human bronchial epithelial cells; actives raise or lower the signal
Outline: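 Human bronchial epithelial cells (BE3C system) exposed to compound for 24 h; MMP1 then quantified by ELISA. Activity was fitted in both directions relative to DMSO.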

[4] = BSK_3C_Vis: BioMAP Diversity Plus: 3C Assay for Morphology Visualization (AID 2283025); settings: primary human endothelial cells (HUVEC);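 further: fitted both ways so gain or loss versus DMSO counts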
Outline: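 Chemicals were added to primary human umbilical vein endothelium, cells were incubated 24 h, and morphology was then visualized by light microscopy. Gain or loss of signal was fitted bidirectionally relative to DMSO.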

[5] = read-out: Pselectin, SELP (gene 6403); assay: BSK_4H_Pselectin: BioMAP Diversity Plus: 4H Assay for Pselectin Biomarker Activity (AID 2283026); settings: primary human endothelial cells (HUVEC); actives raise or lower the signal
Outline: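 ELISA read-out of P-selectin on human umbilical vein endothelium after 24 h of dosing. Values derive from bidirectional fitting relative to DMSO. Parallel SRB protein staining flagged overt cytotoxicity.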

[6] = BSK_4H_SRB: Viability Assessment in the BioMAP Diversity Plus: 4H Assay (AID 2283027); settings: primary human endothelial cells (HUVEC);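 further: cells exposed to compound for 24 h before staining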
Outline: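 Human umbilical vein endothelial cells, 24 h after chemical dosing; total protein measured by 0.1% sulforhodamine B staining after 10% TCA fixation, read at 560 nm. Bidirectional fitting against DMSO.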

[7] = BSK_BE3C_SRB: Viability Assessment in the BioMAP Diversity Plus: BE3C Assay (AID 2283028); settings: primary human bronchial epithelial cells
Outline: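 Cytotoxicity read-out: SRB (0.1%) staining of TCA-fixed (10%) human lung bronchial epithelial cells, absorbance 560 nm, 24 h post-dosing. Curves fitted both directions relative to DMSO.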

[8] = read-out: Thrombomodulin, THBD (gene 7056); assay: BSK_3C_Thrombomodulin: BioMAP Diversity Plus: 3C Assay for Thrombomodulin Biomarker Activity (AID 2283029); settings: primary human endothelial cells (HUVEC); actives raise or lower the signal
Outline: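 Read-out is ELISA of thrombomodulin on human umbilical vein endothelium 24 h after chemical dosing. Gain or loss of signal is scored relative to DMSO. Overt cytotoxicity is checked in parallel cultures by sulforhodamine B staining.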

[9] = read-out: Urokinase-type plasminogen activator receptor (uPAR), PLAUR (gene 5329); assay: BSK_4H_uPAR: BioMAP Diversity Plus: 4H Assay for Urokinase-type plasminogen activator receptor (uPAR) Biomarker Activity (AID 2283030); settings: primary human endothelial cells (HUVEC); actives raise or lower the signal
Outline: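 uPAR level read by ELISA on HUVEC cultures (BioMAP 4H) 24 h post-dosing, analyzed for gain or loss relative to DMSO. Parallel SRB staining assessed overt cytotoxicity.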

[10] = read-out: Vascular endothelial growth factor receptor 2 (Homo sapiens) (UniProt P35968); assay: BSK_4H_VEGFRII: BioMAP Diversity Plus: 4H Assay for Vascular endothelial growth factor receptor 2 (VEGFR2) Biomarker Activity (AID 2283031); settings: primary human endothelial cells (HUVEC); actives raise or lower the signal
Outline: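 Measured by ELISA after 24 h of compound treatment: VEGFR2 on primary human umbilical vein endothelial cells, fitted in both directions relative to DMSO. Parallel cultures received SRB staining (560 nm) for overt cytotoxicity.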

[11] = read-out: Human Leukocyte Antigen - DR isotype (HLADR), HLA-DRA (gene 3122); assay: BSK_BE3C_HLADR: BioMAP Diversity Plus: BE3C Assay for Human Leukocyte Antigen - DR isotype (HLADR) Biomarker Activity (AID 2283032); settings: primary human bronchial epithelial cells; actives raise or lower the signal
Outline: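 ELISA read-out of HLA-DR on human lung bronchial epithelial primary cells, measured 24 h post-dosing. Both increases and decreases were scored relative to DMSO vehicle.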

[12] = read-out: Vascular cell adhesion molecule 1 (VCAM1), VCAM1 (gene 7412); assay: BSK_4H_VCAM1: BioMAP Diversity Plus: 4H Assay for Vascular cell adhesion molecule 1 (VCAM1) Biomarker Activity (AID 2283033); settings: primary human endothelial cells (HUVEC); actives raise or lower the signal
Outline: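 ELISA read-out of VCAM-1 on human umbilical vein endothelium 24 hours after chemical dosing; gain or loss of signal was fitted relative to DMSO, with sulforhodamine B staining of parallel cultures flagging overt cytotoxicity.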

[13] = read-out: Interferon-gamma inducible Protein 10 (IP10), CXCL10 (gene 3627); assay: BSK_BE3C_IP10: BioMAP Diversity Plus: BE3C Assay for Interferon-gamma inducible Protein 10 (IP10) Biomarker Activity (AID 2283034); settings: primary human bronchial epithelial cells; actives raise or lower the signal
Outline: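 Chemical is dosed onto human lung bronchial epithelial primary cells, cultures are incubated 24 h, and IP-10 is then quantified by ELISA. Gain or loss of signal is fitted in both directions relative to DMSO.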

[14] = read-out: Monokine induced gamma interferon (MIG), CXCL9 (gene 4283); assay: BSK_BE3C_MIG: BioMAP Diversity Plus: BE3C Assay for Monokine induced gamma interferon (MIG) Biomarker Activity (AID 2283035); settings: primary human bronchial epithelial cells; actives raise or lower the signal;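 further: MIG protein measured by ELISA in BE3C cultures after 24 h of dosing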
Outline: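 Primary human bronchial epithelial cells treated for 24 h; MIG levels measured by ELISA, fitted bidirectionally versus DMSO. Parallel SRB total-protein staining assessed cytotoxicity.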

[15] = read-out: Transforming growth factor beta 1 (TGFb1), TGFB1 (gene 7040); assay: BSK_BE3C_TGFb1: BioMAP Diversity Plus: BE3C Assay for Transforming growth factor beta 1 (TGFb1) Biomarker Activity (AID 2283036;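 further: TGF-b1 protein level measured by ELISA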); settings: primary human bronchial epithelial cells; actives raise or lower the signal
Outline: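 Primary human lung bronchial epithelial cells; compound exposure 24 h; TGF-b1 by ELISA; bidirectional fit, DMSO baseline. Parallel SRB total-protein staining for cytotoxicity.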

[16] = read-out: Plasminogen activator inhibitor-1 (PAI1), SERPINE1 (gene 5054); assay: BSK_BE3C_PAI1: BioMAP Diversity Plus: BE3C Assay for Plasminogen activator inhibitor-1 (PAI1) Biomarker Activity (AID 2283037); settings: primary human bronchial epithelial cells; actives raise or lower the signal
Outline: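 Primary human lung bronchial epithelial cells; chemical dosing; 24 h; PAI-1 measured by ELISA; bidirectional fit referenced to DMSO as negative control.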

[17] = read-out: urokinase plasminogen activator (uPA), PLAU (gene 5328); assay: BSK_BE3C_uPA: BioMAP Diversity Plus: BE3C Assay for urokinase plasminogen activator (uPA) Biomarker Activity (AID 2283038); settings: primary human bronchial epithelial cells; actives raise or lower the signal
Outline: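 ELISA for uPA on human primary bronchial epithelial cultures 24 h post-treatment, gain or loss against DMSO. Parallel SRB staining (0.1% after 10% TCA fixation, 560 nm) assessed overt cytotoxicity.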

[18] = read-out: Urokinase-type plasminogen activator receptor (uPAR), PLAUR (gene 5329); assay: BSK_BE3C_uPAR: BioMAP Diversity Plus: BE3C Assay for Urokinase-type plasminogen activator receptor (uPAR) Biomarker Activity (AID 2283039); settings: primary human bronchial epithelial cells; actives raise or lower the signal;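 further: cells exposed to compound for one day before measurement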
Outline: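 Human bronchial epithelial primary cells; chemical exposure 24 h; uPAR by ELISA; bidirectional fit vs DMSO control.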

[19] = read-out: Interleukin-6 (IL6), IL6 (gene 3569); assay: BSK_CASM3C_IL6: BioMAP Diversity Plus: CASM3C Assay for Interleukin-6 (IL6) Biomarker Activity for (AID 2283040); settings: primary human coronary artery smooth muscle cells; actives raise or lower the signal
[20] = read-out: Tissue plasminogen activator (tPA), PLAT (gene 5327); assay: BSK_BE3C_tPA: BioMAP Diversity Plus: BE3C Assay for Tissue plasminogen activator (tPA) Biomarker Activity (AID 2283041); settings: primary human bronchial epithelial cells; actives raise or lower the signal;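 further: tPA level quantified by ELISA one day after compound addition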
Outline: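 Primary human lung bronchial epithelial cultures receive test chemical; after 24 h, tPA is quantified by ELISA, and gain or loss of signal is fitted bidirectionally relative to DMSO baseline.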

Measured: AC50

Chain of human Vitamin D Receptor (VDR), VDR (gene 7421) (P11473 whole entry, looked up, the tested form may be a part): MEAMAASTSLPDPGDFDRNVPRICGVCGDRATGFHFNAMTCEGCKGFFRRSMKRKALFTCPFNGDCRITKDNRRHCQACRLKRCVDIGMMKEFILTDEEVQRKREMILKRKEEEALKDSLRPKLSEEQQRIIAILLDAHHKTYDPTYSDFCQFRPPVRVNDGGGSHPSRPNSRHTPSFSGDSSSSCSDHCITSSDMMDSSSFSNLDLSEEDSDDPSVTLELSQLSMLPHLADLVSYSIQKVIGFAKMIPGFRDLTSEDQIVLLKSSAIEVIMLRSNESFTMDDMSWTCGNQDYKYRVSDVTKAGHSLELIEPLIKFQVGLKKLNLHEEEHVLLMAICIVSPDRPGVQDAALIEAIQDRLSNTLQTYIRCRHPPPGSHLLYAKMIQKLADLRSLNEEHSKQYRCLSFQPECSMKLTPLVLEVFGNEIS

CC1=C(/C=C/C(C)=C/C=C/C(C)=C/CO)C(C)(C)CCC1
active: [11] 18 µM | [12] 31.1 µM
inactive: all other assays above

Cc1cc(=O)[nH]c(=S)[nH]1
inactive: all assays above

CCCCCC(=O)O
inactive: all assays above

O=c1[nH]cc(F)c(=O)[nH]1
active: [2] 20.4 µM
not listed: [9]
inactive: all other assays above

CC(=O)C(C)=CC1C(C)=CCCC1(C)C (configuration not stated)
not listed: [1]
inactive: all other assays above

Oc1ccc2ccccc2c1N=Nc1ccccc1
active: [3] 3.97 µM | [12] 0.386 µM | [17] 2.47 µM
not listed: [1]
inactive: all other assays above

— PubChem BioAssay (EPA / NIEHS)
